{
  "source": "ChEMBL document CHEMBL3988442",
  "about": "“University of Dundee, Small-Polar-MMV Screening Library” (2021)",
  "data": [
    {"target": "AMP-activated protein kinase, AMPK (Homo sapiens) (UniProt P54646+O43741+P54619+Q9UGJ0+Q9Y478+Q13131+Q9UGI9)", "experiment": "AMP-dependent Kinase enzyme assay. An in vitro enzyme assay that detects ADP turnover that is directly proportional to AMPK activity. This uses naive AMPK that is activated during the assay with MK-8722", "type": "functional", "parameters": "scale not given: direction of the effect not stated beside the values", "conditions": "30 µM", "units": {"Percent Effect": "%"}, "values": [
      {"smiles": "COCCN(Cc1nccs1)c1nc2c(s1)c(C)nn2C", "Percent Effect": -10},
      {"smiles": "O=S(=O)(Cc1nc(C2CC2)no1)c1ccccc1F", "Percent Effect": 1.42},
      {"smiles": "Cc1cc(C2CCCN(CCC(=O)N3CCc4ccccc43)C2)n[nH]1", "note": "(centres undefined)", "Percent Effect": -4.69},
      {"smiles": "NC(=O)C1CCCN(Cc2ccc(C(=O)Nc3cnns3)cc2)C1", "note": "(centres undefined)", "Percent Effect": 5.32},
      {"smiles": "NC(=O)NC(CC(=O)N1CCc2sccc2C1)c1cccc(Br)c1", "note": "(centres undefined)", "Percent Effect": 13.9},
      {"smiles": "CCOCc1ccc(NC(=O)N2CCOC3(CCC3)C2)cc1", "Percent Effect": -2.16},
      {"smiles": "COc1cc(C(=O)O)cc(I)c1OCC(=O)NCCc1ccccc1", "Percent Effect": 11.9},
      {"smiles": "Cc1ccc(CNCc2nccn2C)c(OCC2CC2)c1", "Percent Effect": 3.02},
      {"smiles": "COc1cccc(-c2n[nH]cc2-c2nc(CC3CCN(C)CC3)no2)c1", "Percent Effect": -6.69},
      {"smiles": "CC(C)c1noc(C(C)N2CCN(Cc3noc(C4CC4)n3)CC2)n1", "note": "(centres undefined)", "Percent Effect": -0.511},
      {"smiles": "Cc1nc2c(c(NC(C)c3nnn[nH]3)n1)Cc1ccccc1OC2", "note": "(centres undefined)", "Percent Effect": -6.31},
      {"smiles": "CC(NCc1ccnc(OC2CCC2)c1)c1cnn(C)c1", "note": "(centres undefined)", "Percent Effect": 6.18},
      {"smiles": "Clc1cc(NCc2ncc[nH]2)nc2[nH]ccc12", "Percent Effect": 24.1},
      {"smiles": "NC(=O)COc1cccc(Cn2cc(Br)cn2)c1", "Percent Effect": 3.8},
      {"smiles": "Cc1cc(C(=O)N(C)C2CCS(=O)(=O)C2)c2ccc(F)cc2n1", "note": "(centres undefined)", "Percent Effect": -7.82},
      {"smiles": "CCS(=O)(=O)CCCN1CCSCC1c1ccc(Cl)cc1", "note": "(centres undefined)", "Percent Effect": -4.64},
      {"smiles": "CC(C(=O)NC1(C#N)CCCCC1)N1CCc2c(ncn2C2CC2)C1", "note": "(centres undefined)", "Percent Effect": -1.93},
      {"smiles": "Cc1nnsc1CNC(=O)Nc1cccc(N2CCN(C)C2=O)c1", "Percent Effect": -11},
      {"smiles": "Cc1cc(C)c(C(=O)N(C)CCN(C)C(=O)c2[nH]c(C)cc2C)[nH]1", "Percent Effect": -2.87}
    ]}
  ]
}
